Only some compounds are listed: those with a hit (about 4% of all), similar ones and a draw of the others.
D1 antag = antagonists of human D1 dopamine receptor; HEK293 TREx D1 cells, calcium flux, dopamine EC80; active compounds read low; activity change, negative = inhibition, % at 10 µM; hit rate 3.2% among 360,000; AID 504652; in the data active means activity change below about -30%; further: on the % scale 0 is the no-effect control and ±100 the full control effect
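Calcium flux readout: force-coupled, inducible Hek293 Trex D1 line, cells induced overnight at 30 C with tetracycline, dye-loaded 30–90 min at RT. Antagonism scored against EC80 dopamine challenge given 180 s after compound.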
D1 potentiator = potentiators of human D1 dopamine receptor. P21728. HEK293 TREx D1 cells, calcium flux, dopamine EC20 potentiation. potentiation, % at 10 µM. hit rate 0.036% among 360,000. AID 504651; in the data active means potentiation above about 30%; further: 0% is about no effect
D1 agonist = activates the human D1 dopamine receptor; activation, % at 2 µM; hit rate 1% among 360,000; HEK293 T-REx D1 cells, calcium flux, agonist mode; P21728; further: 0% is about no effect
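Tetracycline-induced HEK293 TREx D1 cells, force-coupled to calcium signalling, were dye-loaded with a no-wash calcium kit. Compound was pin-added after a 10 s baseline. Fluorescence was read kinetically at 1 cycle/s for 180 s, with calcium rises flagged as agonism.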
TRHR enhancer = allosteric enhancers of human TRH receptor; P34981; TRHR cells, fluo-8 calcium fluorescence, EC20 TRH enhancement; enhancement, % at 2 µM; hit rate 0.66% among 360,000; in the data active means enhancement above about 30%; further: 0% is about no effect
Target sequence (P34981 whole entry, looked up): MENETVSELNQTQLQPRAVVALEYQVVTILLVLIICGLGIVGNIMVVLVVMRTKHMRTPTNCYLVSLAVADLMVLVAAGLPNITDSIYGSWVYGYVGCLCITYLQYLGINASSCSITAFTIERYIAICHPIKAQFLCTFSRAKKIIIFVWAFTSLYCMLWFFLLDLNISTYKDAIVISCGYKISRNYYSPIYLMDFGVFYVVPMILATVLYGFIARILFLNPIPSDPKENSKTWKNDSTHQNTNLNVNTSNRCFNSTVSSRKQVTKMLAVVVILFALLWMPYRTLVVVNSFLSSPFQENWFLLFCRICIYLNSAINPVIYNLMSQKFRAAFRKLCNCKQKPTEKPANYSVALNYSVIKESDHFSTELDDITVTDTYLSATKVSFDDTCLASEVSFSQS
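Enhancer read-out: after compound pinning and an initial kinetic agonist-mode read, an EC20 of TRH (10 nM final) was injected and fluo-8 calcium signal (Ex 480/Em 530) followed at 1 s/cycle for 100 cycles in TRHR-expressing cells.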
Glioma ERSR ind = induces the endoplasmic reticulum stress response in human glioma cells; Potency, µM, without a hit: at the highest dose activation, hits mostly activators; hit rate 0.02% among 420,000; U87-MG GRP78 promoter luciferase reporter, 16 h; active means well fitted activation curve with a large enough effect; inconclusive means small, poorly fitted or top-dose-only effect; inactive means no such curve, though single readings can be large or run the other way; further: potency means the concentration at half of the fitted maximal effect; series mostly up to about 76 µM; % of control where 0% means no effect; nearly all actives have a fitted effect of over 35% in size
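ERSR induction read as luciferase luminescence (Bright-Glo, 10 min at room temperature) in stably transfected human U87-MG glioma cells exposed to compounds for 16 h, using GRP78 as sensor.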
TRHR ag = agonists of human TRH receptor; TRHR cells, calcium flux fluo-8, FDSS agonist mode; P34981; hit rate 0.18% among 360,000; activation, % at 2 µM; further: 0% is about no effect
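TRHR-expressing cells loaded with fluo-8 calcium dye; 23 nL library compound pin-transferred, kinetic FDSS fluorescence (Ex 480/Em 530) recorded about 180 s for agonist-induced calcium release, before a 10 nM TRH EC20 addition for potentiator mode.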
Starred values were filed as active, the others as inactive; u = inconclusive; x = no result given; ! = not active in a repeat. Unless noted, no stated cut-off is given here; in the data, active means activation above about 30%; inactive means the rest.

SMILES	D1 antag	D1 potentiator	D1 agonist	TRHR enhancer	Glioma ERSR ind	TRHR ag
O=C(C1CCCN(S(=O)(=O)c2ccc(Br)cc2)C1)N1CCOCC1 (configuration not stated)	-53*	6	6	3	-5%	0
COc1ccc(Cl)cc1S(=O)(=O)NCCCn1ccnc1	1	2	1	22	-4%	1
CC(C)CCNC(=O)CN(Cc1ccccc1Cl)C(=O)CCC(=O)Nc1ccccn1	8	-8	0	0	-4%	0
CSc1nc(-c2ccc(Cl)cc2)nc(N)c1C#N	9	3	2	8	-2%	0
COc1ccc(OCCC(=O)OCC(=O)Nc2cccc(S(=O)(=O)N3CCCCC3)c2)cc1	x	x	x	x	1%	x
COCCNC(=O)c1cc(-c2ccccc2)n(CC2CC(c3ccc(OC)cc3)=NO2)n1 (configuration not stated)	0	2	5	-3	-2%	0
O=C(COC(=O)/C=C/c1ccc(OC(F)F)cc1)NCc1cccs1	3	-3	36*	-8	-4%	2
Cc1cccc(NC(=O)CSc2nc3c([nH]c4ccccc43)c(=O)n2C)c1C	-51*	1	2	-5	-4%	0
Cc1ccc(C2=NC(c3ccc(F)cc3)=Nc3ccc(C)cc3N2)cc1	-40*	-2	1	4	x	1
Cc1cc(-c2ccc(C)c(S(=O)(=O)NCC3CCN(Cc4ccc(F)cc4)CC3)c2)on1	-33*!	-7	9	1	-6%	0
CN(Cc1nc2ccccc2c(=O)[nH]1)C(=O)c1ccccc1OCc1ccc(Cl)cc1	-32*	-1	1	5	8%	1
COc1ccccc1OCC(=O)N(Cc1cccs1)C1CCS(=O)(=O)C1 (configuration not stated)	-42*	0	-1	8	-3%	0
CC(C)c1ccc(NC(=O)CSc2nc(=O)n(CCCN3CCOCC3)c3c2CCC3)cc1	6	-2	3	0	0%	1
CCN(CC)C(=O)COc1ccc(/C(C)=N/NC(=O)c2ccccc2O)cc1	-51*	-4	2	6	4%	0
COC(=O)c1cc(CNC(=O)c2ccc(S(=O)(=O)N(C)c3ccccc3)cc2)ccc1OC	-68*	-21	1	-20	-4%	0
O=C(O)c1cc(-c2ccc(/C=C3\NC(=O)N(c4ccccc4)C3=O)o2)ccc1Cl	1	1	4	-5	0%	0
CCOc1cccc(C(=O)Nc2ccc(N3CCN(S(C)(=O)=O)CC3)cc2)c1	2	-7	0	-5	-2%	0
COc1ccc(CNCc2ccco2)cc1OCc1ccccc1	-3	-5	44*	26	2%	0
O=C(NNc1ccc([N+](=O)[O-])cc1)c1ccccc1Cl	-52*	-4	9	3	-2%	0
COc1cccc(S(=O)(=O)N(C)C[C@@H]2Oc3ncc(C#CCN(C)C)cc3C(=O)N([C@H](C)CO)C[C@H]2C)c1	x	x	x	x	-2%	x
CC(C)(C)c1ccc(OC(=O)c2cccnc2)cc1	4	-6	42*	5	-2%	0
CCn1c(SCc2ccc(C)cc2)nnc1-c1cnccn1	-10	-2	1	-3	3%	0
CCN(CC)S(=O)(=O)c1ccc2c(c1)N(CC(=O)Nc1ccc(F)cc1F)C(=O)C1CCCN21 (configuration not stated)	-32*	1	3	1	-4%	0
Cc1c(N(C)S(=O)(=O)c2cccc(C(=O)NCc3cccnc3)c2)c(=O)n(-c2ccccc2)n1C	x	x	x	x	-1%	x
Cc1nc(COc2ccc(C(=O)NCc3ccccc3CN3CCCCC3)cc2)cs1	-64*	4	34*	13	-6%	-1
SMILES	D1 antag	D1 potentiator	D1 agonist	TRHR enhancer	Glioma ERSR ind	TRHR ag
CC(=O)c1ccc(NC(=O)Cn2nc(C)c([N+](=O)[O-])c2C)cc1	-13	4	3	-1	-1%	0
Cc1cc(NC(=O)C2CCN(C(=O)c3ccco3)CC2)ccc1Br	-37*	-5	9	-3	1%	-1
Cc1c(C(=O)N2CCN(S(C)(=O)=O)CC2)oc2ccccc12	-2	-6	3	12	12%	-1
CC(C)CC(=O)Nc1c2c(nn1-c1cccc(Cl)c1)CS(=O)C2 (configuration not stated)	-33*	8	2	-7	-6%	0
Cc1ccc(OCCN2CCNCC2)c([N+](=O)[O-])c1	14	-1	5	4	0%	1
Cc1cc(C)nc(NC2=NCC(=O)N2c2cc(Cl)cc(Cl)c2)n1	6	-5	6	5	-4%	1
CCSc1ccc2c(c1)N(CCCN1CCN(C)CC1)c1ccccc1S2	-91*	-5	19	4	-5%	1
O=C(c1ccccc1)c1ccc(OCCOCCN2CCN(Cc3ccccc3)CC2)cc1	-33*	-10	29	4	-8%	0
CCc1cccc(-n2c(=O)c3cccnc3n2CC(=O)Nc2ccc(OC)c(Cl)c2)c1	-63*	-7	4	-2	0%	-1
COC(=O)N/N=C(\C)c1cccs1	-5	5	0	2	0%	0
O=C(NCCc1ccc(F)cc1)Nc1ccc([N+](=O)[O-])cc1	-49*	-17	13	-3	5%	5
COc1ccccc1Nc1nc(N)nc(CN2CCN(Cc3ccccc3)CC2)n1	-37*	-5	0	-6	-3%	0
CC(=O)NCCC1CCCCN1C(=O)c1cc(COc2cc(C)ccc2C)on1 (configuration not stated)	-9	0	4	-10	3%	0
O=C(CSc1nnc(CNC(=O)c2cccs2)o1)Nc1ccc2c(c1)OCO2	-36*	-2	-2	-1	-3%	0
CC(NC(=O)c1noc2c1CCCCC2)c1ccccc1 (configuration not stated)	-2	1	1	30*	-1%	2
Cc1ccc(Cl)cc1NC(=O)Nc1cccs1	-63*	-9	24	-3	-3%	1
COc1ccc(C(NC(=O)c2cccc(F)c2)c2ccccc2)cc1 (configuration not stated)	-31*	-6	12	-1	-6%	0
CC(C)(C)NC(=O)CCn1nc(-c2ccc(Cl)cc2)c2ccccc2c1=O	2	1	0	-5	-3%	-1

Assay outcomes: PubChem BioAssay, National Center for Advancing Translational Sciences (NCATS)
